# Reference: PubChem BioAssay (Tox21)
# Records with an inconclusive call do not appear. Where a call stands in place of a potency, no number is given. Active and inactive are the calls of the source. Unless noted, calls come from the whole dose curve; as a rule, active = well fitted curve in the direction sought with a large enough effect in the repeat runs; inconclusive = weak or mixed curves; inactive = no such curve, though single readings can be large; an effect the other way counts as inactive or inconclusive. Positions of bridges follow the written chain, without caps; N, C: chain ends. Non-standard residues stand in square brackets, D forms with d. Residues, ends and D or L forms follow the SMILES beside them. hArg = N=C(N)NCCCC[C@H](N)C(=O)O; Mpa = O=C(O)CCS
# Columns and labels:
# [1] = qHTS assay to identify small molecule antagonists of the thyroid receptor (TR) signaling pathway - cell viability counter screen (AID 743064); note: nearly all actives have a fitted effect of over 50% in size; note: potency is the fitted concentration of half-maximal effect
# In short: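 GH3.TRE-Luc rat pituitary cells carrying a TRE-luciferase reporter were treated with compound plus 1 nM T3 (final) for 23.5 h at 37 °C. Viability was then read in the same wells by CellTiter-Fluor fluorescence after a further 30 min.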
# [2] = qHTS assay to identify small molecule antagonists of the thyroid receptor (TR) signaling pathway (AID 743065); note: nearly all actives have a fitted effect of over 55% in size; note: potency is the fitted concentration of half-maximal effect
# In short: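 GH3.TRE-Luc rat pituitary cells (two TREs driving luciferase) were dosed with compound, then stimulated with 1 nM T3 (final) for 23.5 h at 37 C. ONE-Glo luminescence was the read-out, with CellTiter-Fluor fluorescence as the cytotoxicity counter-screen.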
# [3] = tested on: thyroid hormone receptor (rat, GH3 cells); experiment: qHTS assay to identify small molecule agonists of the thyroid receptor (TR) signaling pathway (AID 743066; calls by dose curve)
# [4] = qHTS assay to identify small molecule antagonists of the estrogen receptor alpha (ER-alpha) signaling pathway - cell viability counter screen (AID 743074; calls by dose curve;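 note: HEK293 cells carrying ER-alpha-UAS-bla reporter stimulated with 17beta-estradiol; nearly all actives have a fitted effect of over 45% in size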)
# [5] = molecular target: Estrogen receptor (Homo sapiens) (UniProt P03372); experiment: qHTS assay to identify small molecule agonists of the estrogen receptor alpha (ER-alpha) signaling pathway (AID 743075; calls by dose curve;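 note: HEK293 GripTite cells with ER-alpha and UAS-driven beta-lactamase reporter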)
# [6] = molecular target: Estrogen receptor (Homo sapiens) (UniProt P03372); experiment: qHTS assay to identify small molecule agonists of the estrogen receptor alpha (ER-alpha) signaling pathway using the BG1 cell line (AID 743079); note: nearly all actives have a fitted effect of over 20% in size
# [7] = qHTS assay to identify small molecule antagonists of the estrogen receptor alpha (ER-alpha) signaling pathway using the BG1 cell line (AID 743080; calls by dose curve;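 note: BG1 cells stimulated with 17beta-estradiol alongside compound; series mostly up to about 70 µM; nearly all actives have a fitted effect of over 25% in size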)
# In short: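 After 5 days in phenol-red-free 10% charcoal-stripped FBS medium, BG1-Luc-4E2 cells were seeded, left 24 h at 37 C, co-treated with compounds and 17beta-estradiol for 21.5 h, then assayed for viability and luciferase.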
# [8] = qHTS assay to identify small molecule antagonists of the estrogen receptor alpha (ER-alpha) signaling pathway using the BG1 cell line - cell viability counter screen (AID 743081);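 note: compound given together with 17beta-estradiol as the ER stimulus; series mostly up to about 70 µM; nearly all actives have a fitted effect of over 45% in size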
# Aromatase (Homo sapiens) = Aromatase (Homo sapiens) (UniProt P11511); experiment: qHTS assay to identify aromatase inhibitors (AID 743083); note: series mostly up to about 70 µM; nearly all actives have a fitted effect of over 55% in size
# [9] = molecular target: Estrogen receptor (Homo sapiens) (UniProt P03372); experiment: qHTS assay to identify small molecule antagonists of the estrogen receptor alpha (ER-alpha) signaling pathway (AID 743069; active = well fitted curve in the direction sought with a large enough effect in the signal ratio in the repeat runs, not every such curve was filed as active; the % refers to the signal ratio)
# In short: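 Reporter cells (ER-alpha-bla, HEK293 background) are conditioned overnight in stripped-serum medium (2% charcoal-stripped FBS). Compound and 17beta-estradiol exposure runs 18 hr at 37C, 5% CO2.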
# Chain of Estrogen receptor (Homo sapiens) (P03372 whole entry, looked up): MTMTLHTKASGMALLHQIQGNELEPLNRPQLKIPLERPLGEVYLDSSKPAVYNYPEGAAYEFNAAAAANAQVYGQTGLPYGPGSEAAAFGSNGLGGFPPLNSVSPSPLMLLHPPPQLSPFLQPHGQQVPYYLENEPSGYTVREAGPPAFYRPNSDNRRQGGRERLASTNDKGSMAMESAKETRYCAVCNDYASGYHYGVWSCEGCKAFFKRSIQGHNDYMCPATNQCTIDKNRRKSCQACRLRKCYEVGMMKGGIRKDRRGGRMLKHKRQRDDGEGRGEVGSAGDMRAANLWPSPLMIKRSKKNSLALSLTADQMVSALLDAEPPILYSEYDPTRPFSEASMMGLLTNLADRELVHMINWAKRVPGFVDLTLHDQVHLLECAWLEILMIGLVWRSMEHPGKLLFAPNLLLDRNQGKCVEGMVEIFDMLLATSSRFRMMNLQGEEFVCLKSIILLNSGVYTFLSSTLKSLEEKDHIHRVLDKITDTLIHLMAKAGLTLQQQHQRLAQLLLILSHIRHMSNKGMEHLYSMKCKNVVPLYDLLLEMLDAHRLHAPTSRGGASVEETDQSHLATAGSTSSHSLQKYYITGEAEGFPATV
# Chain of Aromatase (Homo sapiens) (P11511 whole entry, looked up): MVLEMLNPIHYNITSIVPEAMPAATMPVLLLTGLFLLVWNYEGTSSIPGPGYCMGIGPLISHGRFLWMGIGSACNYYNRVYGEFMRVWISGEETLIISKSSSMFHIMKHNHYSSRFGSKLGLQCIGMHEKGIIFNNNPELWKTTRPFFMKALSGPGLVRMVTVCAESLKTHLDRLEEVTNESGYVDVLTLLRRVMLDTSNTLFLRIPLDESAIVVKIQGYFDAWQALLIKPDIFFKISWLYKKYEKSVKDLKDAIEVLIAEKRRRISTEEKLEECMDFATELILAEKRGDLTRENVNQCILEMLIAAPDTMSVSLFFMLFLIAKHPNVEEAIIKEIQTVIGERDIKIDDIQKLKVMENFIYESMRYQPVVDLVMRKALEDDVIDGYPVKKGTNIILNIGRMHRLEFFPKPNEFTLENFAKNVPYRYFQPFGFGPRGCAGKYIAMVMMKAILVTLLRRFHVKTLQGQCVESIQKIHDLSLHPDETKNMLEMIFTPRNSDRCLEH
SMILES,Potency [1],Potency [2],outcome [3],outcome [4],Potency [5],Potency [6],outcome [7],Potency [8],outcome (Aromatase (Homo sapiens)),outcome [9]
Cc1c(C(=O)c2c[nH]n(C)c2=O)ccc(S(C)(=O)=O)c1C1=NOCC1,inactive,inactive,inactive,inactive,inactive,inactive,inactive,inactive,inactive,
CC(C)COC(=O)c1ccccc1,inactive,inactive,inactive,inactive,inactive,,inactive,inactive,,inactive
Cn1c(=O)c2c(ncn2CCO)n(C)c1=O,inactive,inactive,inactive,inactive,,,,inactive,inactive,
CC(=O)CC(=O)Nc1ccc(C)cc1C,inactive,inactive,inactive,inactive,,,,inactive,inactive,
CC(CO)(CO)CO,inactive,inactive,inactive,inactive,inactive,,inactive,inactive,inactive,inactive
NC(=O)[C@@H]1CSSCCC(=O)N[C@@H](CCCCN=C(N)N)C(=O)NCC(=O)N[C@@H](CC(=O)O)C(=O)N[C@@H](Cc2c[nH]c3ccccc23)C(=O)N2CCC[C@H]2C(=O)N1 ([Mpa][hArg]GDWPC-NH2; disulfide 1-7),inactive,inactive,inactive,inactive,,,inactive,inactive,inactive,inactive
CC(=O)Nc1ccc(OC(=O)c2ccccc2OC(C)=O)cc1,inactive,inactive,inactive,inactive,inactive,inactive,inactive,inactive,inactive,
CN(C)CC/C=C1/c2ccccc2COc2ccc(CC(=O)O)cc21,inactive,inactive,inactive,inactive,,,,inactive,,
CC1(C)CC(OC(=O)CCCCCCCCC(=O)OC2CC(C)(C)NC(C)(C)C2)CC(C)(C)N1,2.96 µM (active),5.91 µM (active),inactive,,inactive,inactive,inactive,inactive,inactive,inactive
CN(C)CCCCl,inactive,inactive,inactive,inactive,inactive,,inactive,inactive,inactive,inactive
CCn1cc(C(=O)O)c(=O)c2cnc(N3CCCC3)nc21,inactive,inactive,inactive,inactive,,,,inactive,,
N#Cc1ccccc1O,inactive,inactive,inactive,inactive,inactive,inactive,inactive,inactive,inactive,
CCCCSCCCC,inactive,inactive,inactive,inactive,,,,inactive,inactive,
CC1=C(C(=O)O)N2C(=O)[C@@H](NC(=O)[C@H](N)C3=CCC=CC3)[C@H]2SC1,inactive,inactive,inactive,,inactive,inactive,inactive,,inactive,inactive
C=CC/C=C/C,inactive,inactive,inactive,inactive,inactive,,inactive,inactive,inactive,inactive
O=C(O)[C@H](O)c1ccccc1,inactive,inactive,inactive,inactive,inactive,,inactive,inactive,inactive,inactive
CC(=O)OC(C)=O,inactive,inactive,inactive,inactive,,,,inactive,inactive,
COS(=O)(=O)O,inactive,inactive,inactive,inactive,,,,inactive,inactive,
OCC1(CO)COCOC1,inactive,inactive,inactive,inactive,,,,inactive,inactive,
N[C@@H](Cc1ccc(O)cc1)C(=O)O,inactive,inactive,inactive,inactive,,,,inactive,inactive,
COc1c2occc2c(OC)c2c(=O)cc(C)oc12,inactive,inactive,inactive,,,,,inactive,inactive,
CC(C)[C@H]1CC[C@H](C)C[C@@H]1O,inactive,inactive,inactive,inactive,,,,inactive,inactive,
C=CC(=O)OCC1CCCO1 (stereo not drawn),inactive,inactive,,,inactive,inactive,inactive,inactive,inactive,inactive

SMILES,Potency [1],Potency [2],outcome [3],outcome [4],Potency [5],Potency [6],outcome [7],Potency [8],outcome (Aromatase (Homo sapiens)),outcome [9]
O=Cc1ccccc1Cl,inactive,inactive,inactive,inactive,,,,inactive,inactive,
CCC(=O)CC,inactive,inactive,inactive,inactive,,,,inactive,inactive,
CN(C)CCN(C)CCO,inactive,,,inactive,inactive,inactive,inactive,inactive,inactive,inactive
CC(C)OC(=O)OCOP(=O)(CO[C@H](C)Cn1cnc2c(N)ncnc21)OCOC(=O)OC(C)C,inactive,,inactive,inactive,inactive,inactive,inactive,inactive,,inactive
CC(C)NCC(O)c1ccc2ccccc2c1 (stereo not drawn),inactive,inactive,inactive,inactive,,,,inactive,inactive,
CC(C)=CCC/C(C)=C/COC=O,inactive,inactive,inactive,inactive,,,,inactive,inactive,
O/N=C/C=N/O,inactive,inactive,inactive,inactive,,,,inactive,inactive,
Nc1nc(-c2ccccc2)c(Br)c(=O)[nH]1,inactive,,,inactive,inactive,inactive,inactive,inactive,inactive,inactive
CC(O)CC(C)O (stereo not drawn),inactive,inactive,inactive,inactive,,,,inactive,inactive,
CC(O)COC(C)(C)C (stereo not drawn),inactive,inactive,inactive,inactive,,,,inactive,inactive,
CCCCCC/C=C/C(=O)OC,inactive,inactive,inactive,inactive,,,,inactive,inactive,
CCCCCCCCCCCCCBr,inactive,inactive,inactive,inactive,,,,inactive,inactive,
O=NN(CCCl)C(=O)NC1CCCCC1,inactive,inactive,inactive,inactive,,,,inactive,inactive,
O=C(O)CSCC(=O)NC1CCSC1=O (stereo not drawn),inactive,inactive,inactive,inactive,,,,inactive,inactive,
Cc1ccc(C)c([N+](=O)[O-])c1,inactive,inactive,inactive,inactive,,,,inactive,inactive,
CC(C)CCOC(=O)c1ccccc1,inactive,inactive,inactive,inactive,,,,inactive,inactive,
C=CC(=O)CCCCC,inactive,inactive,inactive,,,,,inactive,inactive,
C/C=C(\C)C(=O)OCCc1ccccc1,inactive,inactive,inactive,inactive,,,,inactive,inactive,
C/C=C(\C)C(C)=O,inactive,,,inactive,inactive,inactive,inactive,inactive,inactive,inactive
O=C(CN1CCNCC1)NC1CCCCC1,inactive,,,inactive,inactive,inactive,inactive,inactive,inactive,inactive
O=[N+]([O-])c1c(Cl)cc(Cl)cc1Cl,inactive,inactive,inactive,inactive,,,,inactive,inactive,
NCc1ccc(S(N)(=O)=O)cc1,inactive,inactive,inactive,inactive,,,,inactive,inactive,
CC(C)=CCC[C@@](C)(O)[C@H]1CC=C(C)CC1,inactive,inactive,inactive,inactive,,,,inactive,inactive,

SMILES,Potency [1],Potency [2],outcome [3],outcome [4],Potency [5],Potency [6],outcome [7],Potency [8],outcome (Aromatase (Homo sapiens)),outcome [9]
C=CCCCCCCCC,inactive,inactive,inactive,inactive,,,,inactive,inactive,
CC(Oc1cc(Cl)ccc1Cl)C(=O)O (stereo not drawn),inactive,inactive,inactive,inactive,,,,inactive,inactive,
CC(=O)c1cc(C)oc1C,inactive,inactive,inactive,inactive,,,,inactive,inactive,
OCCN1CCOCC1,inactive,inactive,inactive,,inactive,inactive,inactive,inactive,inactive,
C=C(C)[C@@H]1CC=C(C)CC1,inactive,,,inactive,inactive,,inactive,inactive,inactive,inactive
COC(=O)CCCCC(=O)O,,inactive,inactive,inactive,inactive,inactive,inactive,inactive,inactive,inactive
N[C@@H](CSCCCO)C(=O)O,,inactive,inactive,inactive,inactive,inactive,inactive,inactive,inactive,inactive
C[Si]1(C)O[Si](C)(C)O[Si](C)(C)O[Si](C)(C)O[Si](C)(C)O1,,inactive,inactive,inactive,inactive,inactive,inactive,inactive,inactive,inactive
CC(=O)O[C@@H]1CC2CCC1(C)C2(C)C (stereo partly drawn),inactive,,,inactive,,,,inactive,inactive,
CCCC(=O)OC/C=C(\C)CCC=C(C)C,,inactive,inactive,inactive,inactive,inactive,inactive,,inactive,inactive
CCCCCCCCCOC(=O)CCCCC(=O)OCCCCCCC,inactive,,,inactive,,,,inactive,inactive,
C=C(C)c1cccc(C(C)(C)N=C=O)c1,,inactive,inactive,inactive,inactive,inactive,inactive,inactive,inactive,inactive
C=CCCCC,,inactive,inactive,inactive,inactive,,inactive,inactive,inactive,inactive
C=CCOC(=O)CCCCCC,inactive,,,inactive,,,,inactive,inactive,
[O]=[Mo](=[O])=[O],,inactive,inactive,inactive,inactive,inactive,inactive,inactive,inactive,inactive
CC1(C)Oc2ccc(C#N)cc2[C@@H](N2CCCC2=O)[C@@H]1O,,inactive,inactive,inactive,inactive,inactive,inactive,inactive,inactive,inactive
CC(C)c1ccc(C=O)cc1,,inactive,inactive,inactive,inactive,inactive,inactive,inactive,inactive,inactive
CC1(C)Cc2cccc(N)c2O1,,inactive,inactive,inactive,inactive,inactive,inactive,inactive,inactive,inactive
CC(=O)O[C@H]1C[C@@H]2CC[C@@]1(C)C2(C)C,inactive,,,inactive,,,,inactive,inactive,
CCNC(=O)NCc1cccc(Cl)c1,,inactive,inactive,inactive,inactive,inactive,inactive,inactive,inactive,inactive
C#CCN[C@@H]1CCc2ccccc21,,inactive,inactive,inactive,inactive,inactive,inactive,inactive,inactive,inactive
O=C1CCC(=O)N1Cl,,inactive,inactive,inactive,inactive,inactive,inactive,inactive,inactive,inactive
